BRCT inh green – BRCA1 BRCT-phosphoprotein interaction inhibition. P38398. actives 0.05% (n = 75,000). BRCA1 BRCT-phosphopeptide binding, green fluorescence polarization. Potency, µM (highest dose often 76.9 µM), for inactives: at the top dose activity change, negative = inhibition, hits mostly inhibitors;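 also: potency is read from the fitted curve at half-maximal effect; plate controls were peptide without protein for full effect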
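Compounds were incubated for 12 min at room temperature with a complex of 100 nM fluorescein-tagged pBACH1 decapeptide and 250 nM His-tagged BRCT protein. Buffer was phosphate pH 7.3 with EDTA, DTT and Tween 20. Disruption of binding lowers the polarization signal.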
YjeE inh – displaces an ADP probe from E. coli YjeE (TsaE); P0AF67; purified YjeE enzyme, qHTS inhibition assay; Potency, µM; actives 0.05% (n = 71,000); AID 605
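Purified YjeE (10 uM) with BODIPY Texas Red-labeled ADP probe (2 uM); compounds pin-transferred, 15 min at room temperature. Binding inhibition read as decreased fluorescence polarization; ADP titration as control.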
DNA Pol III inh – DNA polymerase III holoenzyme inhibition | reconstituted DNA polymerase III holoenzyme replication, biochemical | Potency, µM (highest dose often 57.1 µM), for inactives: top-dose activity change, negative = inhibition | actives 0.25% (n = 71,000); also: potency is read from the fitted curve at half-maximal effect; % is scaled to controls: 0 for no effect and ±100 for the full control effect
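Reconstituted *E. coli* holoenzyme (0.35 nM Pol III, 1 nM beta, 154 nM SSB, 2 nM primase) was preincubated with compound for 15 min at RT. Synthesis on 1.4 nM ssM13Gori ran 35 min, then was stopped with PicoGreen/EDTA and read as dsDNA fluorescence.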
ALOX15 inhib – inhibitors of human 15-lipoxygenase (ALOX15); Potency, µM (doses to about 57.1 µM), for the others: top-dose activity change, negative = inhibition, usual class: inhibitors; P16050; AID 887; purified 15hLO-1, xylenol orange hydroperoxide absorbance; actives 1.4% (n = 74,000); also: potency is read from the fitted curve at half-maximal effect; % is scaled to controls: 0 for no effect and ±100 for the full control effect; nearly all actives have a fitted effect of over 55% in size
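Compounds were preincubated 15 min at room temperature with 40 nM purified human enzyme (25 mM Hepes pH 7.5, 0.01% Triton X-100); 50 uM arachidonic acid reacted 6 min. Fe-xylenol orange detection, 30 min, absorbance ratio 573/405 nm.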
15-hLO-2 inh – blocks human 15-lipoxygenase 2 activity; Potency, µM (titrated, usually from 57.1 µM), without a hit: top-dose activity change, negative = inhibition, hits mostly inhibitors; purified 15hLO-2, xylenol orange hydroperoxide absorbance; O15296; AID 881; actives 0.56% (n = 110,000); also: potency is read from the fitted curve at half-maximal effect; % is scaled to controls: 0 for no effect and ±100 for the full control effect; nearly all actives have a fitted effect of over 60% in size
Target sequence (O15296 whole entry, looked up): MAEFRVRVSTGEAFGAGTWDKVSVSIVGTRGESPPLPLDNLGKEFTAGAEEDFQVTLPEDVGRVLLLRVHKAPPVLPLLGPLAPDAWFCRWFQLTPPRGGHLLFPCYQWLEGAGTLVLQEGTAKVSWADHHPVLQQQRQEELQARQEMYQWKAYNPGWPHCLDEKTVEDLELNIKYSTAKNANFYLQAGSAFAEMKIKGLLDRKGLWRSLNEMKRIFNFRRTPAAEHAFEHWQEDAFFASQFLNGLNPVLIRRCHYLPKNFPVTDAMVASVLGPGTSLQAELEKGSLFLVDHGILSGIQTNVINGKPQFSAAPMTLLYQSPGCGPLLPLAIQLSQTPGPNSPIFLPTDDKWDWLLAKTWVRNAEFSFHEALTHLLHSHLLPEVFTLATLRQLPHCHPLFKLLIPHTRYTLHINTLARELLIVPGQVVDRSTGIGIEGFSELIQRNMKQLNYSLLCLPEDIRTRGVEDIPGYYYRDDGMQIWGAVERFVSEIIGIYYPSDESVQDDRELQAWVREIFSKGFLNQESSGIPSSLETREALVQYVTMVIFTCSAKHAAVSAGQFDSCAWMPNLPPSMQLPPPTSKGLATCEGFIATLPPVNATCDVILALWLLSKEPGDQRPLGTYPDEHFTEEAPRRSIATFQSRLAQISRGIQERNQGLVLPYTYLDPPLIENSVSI
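Purified human 15hLO-2 (50 nM) preincubated 15 min with compound, then 45 uM arachidonic acid for 90 min at RT in 25 mM Hepes pH 7.5, 0.01% Triton X-100. Hydroperoxide detected by Fe-xylenol orange; 573/405 nm absorbance ratio.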
BRCT PPI red – BRCT-phosphoprotein interaction inhibition (red fluorophore); P38398; actives 0.03% (n = 75,000); Potency, µM (highest dose often 76.9 µM), inactives show at the top dose activity change, negative = inhibition, actives largely listed as inhibitors; BRCT-phosphopeptide binding, red fluorescence polarization; also: % is scaled to controls: 0 for no effect and ±100 for the full control effect
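Fluorescence polarization: 100 nM His-tagged BRCA1 BRCT with 100 nM TAMRA-labelled phospho-BACH1 decapeptide, phosphate buffer pH 7.3 with 150 mM NaCl, DTT, 0.01% Tween 20; 12 min RT. Binding inhibition seen as FP decrease.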
An asterisk follows results filed as active; i = inactive; ? = inconclusive; nt = no result given; ! = not active in a repeat; [ ] = remark or other dose. Shown is part of a subset that was picked to be rich in hits. Calls follow the shape of the dose curve; as a rule, active = well fitted curve in the direction sought with a large enough effect; inconclusive = small, poorly fitted or top-dose-only effect, or another doubt; inactive = no such curve, though single readings can be large; an effect the other way counts as inactive or inconclusive.

SMILES	BRCT inh green	YjeE inh	DNA Pol III inh	ALOX15 inhib	15-hLO-2 inh	BRCT PPI red
Cc1ccc2nc(-c3ccc(NC(=O)c4ccc(N)cc4)c(S(=O)(=O)O)c3)sc2c1	-0.9%[15.4 µM]	i	-10.3%[11.4 µM]	11.1%[11.4 µM]	-13.7%[11.4 µM]	-0.1%[15.4 µM]
O=C(Oc1ccc2c(c1)OCO2)c1cc2c(s1)CCC2	-11.3%	i	-28.8%	20µM*	-18.2%	-17.5%
CCOC(=O)C1CCCc2c1[nH]c1c(C(N)=O)cccc21 (stereo not drawn)	nt	nt	nt	nt	0.5%	nt
COc1cc2nc3c(c([Si](C)(C)C(C)(C)C)c2cc1OC)Cn1c-3cccc1=O	14.9%	i	17.4%	nt	-6.4%	-1.7%
O=C(O)CCCCCC[C@@H]1C(=O)NC(=O)N1CC[C@@H](O)C1CCCCC1	nt	i	-6.4%	nt	nt	nt
O=C(c1ccc2ccccc2c1)N1CCN(c2ccc([N+](=O)[O-])c(N3CCOCC3)c2)CC1	nt	nt	nt	nt	-17.2%	nt
Cc1cc(NC(=O)CSc2nc3c(c(-c4cccnc4)c2C#N)CCC3)no1	-0.1%	i	3.16µM*	-5.5%[11.4 µM]	3.4%	1.9%
c1ccc([C@H](c2cccc3c2ccc2ccccc23)[C@H](c2ccccc2)c2cccc3c2ccc2ccccc23)cc1	-0.3%[15.4 µM]	i	1.4%[11.4 µM]	7.9%[11.4 µM]	-1.0%[11.4 µM]	-1.1%[15.4 µM]
O=C1c2ccccc2-c2onc3ccc(NCc4ccco4)c1c23	nt	nt	nt	nt	-15.3%	nt
O=C(NC(=S)Nc1ccc(N2CCCCC2)c(Cl)c1)c1ccc2c(c1)OCCO2	nt	nt	nt	nt	10µM*	nt
Cc1ccc([N+](=O)[O-])cc1S(=O)(=O)N(C)C	-2.0%	nt	nt	25.1µM*!	12.1%	1.7%
Cc1ccc(CNC2=NCCCCC2)n1C	0.1%	i	-0.4%	20µM*	-0.4%	-0.5%
O=C(Cc1ccccc1)Nc1ccc(-c2nnc(-c3ccco3)o2)cc1	-0.1%	i	-2.6%	-3.4%	nt	-0.9%
Cc1noc(C)c1-c1nccc(NCc2ccccc2)n1	3.1%	i	-8.8%	15.8µM*	?	-0.8%
COc1ccc2nc3c(nc2c1)C(=O)c1ccccc1-3	-0.2%	nt	nt	-6.2%	nt	1.7%
CCN(CC)[C@@H](C)C(=O)N1c2ccccc2Sc2ccccc21	nt	i	-3.5%	nt	nt	nt
CCC(c1nnnn1Cc1ccco1)N(Cc1ccccc1OC)Cc1cc2cc(C)ccc2[nH]c1=O (stereo not drawn)	1.1%	i	-3.8%	-28.0%	-6.1%	0.7%
Cc1ccc(S(=O)(=O)Nn2c(C)ccc2C)cc1	0.2%	i	-4.5%	20µM*	?	0.6%
CCOc1ccc2noc3c2c1C(=O)c1ccccc1-3	3.98µM*	i	244.1%	-1.0%	-10.4%	-1.3%
O=C(/C=C\c1ccc(O)c(O)c1)OCCc1ccccc1	-1.3%	i	-2.0%	0.794µM*	12.6µM*	-3.6%
CCOC(=O)C1=C(Cc2ccc(OC)cc2)C(=O)c2ccccc2C1=O	nt	nt	nt	nt	12.6µM*	nt
O=C(CSC1=NS(=O)(=O)c2ccccc21)Nc1ccccc1	-2.2%	i	-6.8%	-26.6%	12.6µM*	0.7%
CC12C=C(/C=C/c3ccccc3)C(C)(C1)C(c1ccccc1)CC2=O (stereo not drawn)	0.7%[15.4 µM]	nt	nt	2.1%[11.4 µM]	nt	-0.3%[15.4 µM]
COc1cc([C@H](O)CO)ccc1O	-1.3%	i	-8.4%	-3.1%	-3.9%	1.3%
O=C(Nc1cc(C(=O)Nc2ccc(S(=O)(=O)O)cc2S(=O)(=O)O)cc(C(=O)Nc2ccc(S(=O)(=O)O)cc2S(=O)(=O)O)c1)Nc1cc(C(=O)Nc2ccc(S(=O)(=O)O)cc2S(=O)(=O)O)cc(C(=O)Nc2ccc(S(=O)(=O)O)cc2S(=O)(=O)O)c1	-3.1%	i	3.98µM*	-3.8%[25.6 µM]	44.1%	47.9%
SMILES	BRCT inh green	YjeE inh	DNA Pol III inh	ALOX15 inhib	15-hLO-2 inh	BRCT PPI red
CN(CCC(=O)O)S(=O)(=O)c1ccccc1	1.6%[15.4 µM]	i	5.7%[11.4 µM]	10.5%[11.4 µM]	-3.6%[11.4 µM]	-0.6%[15.4 µM]
c1cncc(-c2cc(NCc3cccs3)ncn2)c1	-2.5%	i	-2.7%	25.1µM*	?	-3.8%
COc1ccc2[nH]c(=O)c(CN(C3CCCCC3)C(c3nnnn3Cc3ccco3)C(C)C)cc2c1 (stereo not drawn)	9.7%	i	-9.5%	15.8µM*	?	-0.1%
CCOC(=O)C1=C(Cc2ccc(C)cc2)C(=O)c2ccccc2C1=O	nt	nt	nt	nt	10µM*	nt
O=C(O)CSc1ccc([N+](=O)[O-])cc1[N+](=O)[O-]	0.7%[15.4 µM]	i	1.3%[11.4 µM]	-5.3%[11.4 µM]	-4.9%[11.4 µM]	-0.6%[15.4 µM]
CCC(c1nnnn1Cc1ccco1)N(Cc1cc2cc(C)cc(C)c2[nH]c1=O)CC1CCCO1 (stereo not drawn)	-4.2%	i	-2.3%	10µM*	2.6%	-0.7%
COc1ccc(CCNC(=O)COC(=O)c2ccco2)cc1OC	-1.1%	i	-2.8%	11.4%	-3.5%	1.9%
